The results in this text go back to the supplement of paper PMC7156485.

± gives the standard deviation of the averaged measurements.

What all share (details): concentration: 10 µM; 24 h
Experiment [1] has as its system HCC1569. The experiment in a line: cell number relative to DMSO (% of DMSO); higher = more cells (less growth inhibition / toxicity). In a few lines:
(§1)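 HCC1569 and TDF cells (800 per well, 384-well plates, RPMI with 10% FBS) were treated with compounds at 10 µM for 24 h at 37 °C, in triplicate. Cells were fixed in 3.7% formaldehyde and stained with a rabbit anti-H1.0 antibody, an AlexaFluor 647 secondary and DAPI; six fields per well were imaged at ×10. H1.0 nuclear intensity or cell number is expressed as percent of the plate DMSO control, taking the median of replicates. HCC1569 values were smoothed for positional effects.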

Experiment [2] has as its system TDF. The experiment is described as above. The method, boiled down:
as §1

In experiment [3] the test system is TDF. The experiment in a line: H1.0 immunofluorescence intensity relative to DMSO (% of DMSO); higher = stronger H1.0 induction, active = 120 or more. The method, boiled down:
as §1

Experiment [4] deals with HCC1569. Briefly: H1.0 immunofluorescence intensity relative to DMSO (% of DMSO); higher = stronger H1.0 induction, active = 140 or more. In a few lines:
as §1
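Throughout, for H1.0 immunofluorescence intensity relative to DMSO: TDF is a line of transformed human dermal fibroblasts of mesenchymal origin.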
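Throughout, for cell number relative to DMSO: TDF denotes transformed human dermal fibroblasts of mesenchymal origin.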

`CCC1C(C)=NN=C(c2ccc(OC)c(OC)c2)c2cc(OC)c(OC)cc21` (stereo unspecified): the cell number with HCC1569 [1] was found to be 93.8; with TDF [2] it was 103. For the same molecule, the H1.0 immunofluorescence intensity with TDF [3] is 93.1 (inactive); in the experiment with HCC1569 [4], 90.9 (inactive).

Regarding `CCC(CO)NC(=O)C1C=C2c3cccc4[nH]cc(c34)CC2N(C)C1.O=C(O)C=CC(=O)O` (stereo unspecified) [Methylergonovine maleate], the cell number turned out to be 101 ± 2.1 with HCC1569 [1] and 100 ± 2.5 in the experiment with TDF [2]. The H1.0 immunofluorescence intensity is 97.4 (inactive) with TDF [3] and 92.3 (inactive) in the experiment on HCC1569 [4].

Regarding `CC1C(=O)OC2CCN3CC=C(COC(=O)C(C)(O)C1(C)O)C23` (stereo unspecified) [Monocrotaline], the cell number with HCC1569 [1] was determined as 102; in the experiment on TDF [2], 109. The H1.0 immunofluorescence intensity in the experiment on TDF [3] was 85.6 (inactive); in the experiment on HCC1569 [4], 90.2 (inactive).

Consider `OCC1CCCN2CCCCC12` (stereo unspecified) [Lupinine], for which the cell number came to 109 with HCC1569 [1] and 104 in the experiment on TDF [2]. Moreover, the H1.0 immunofluorescence intensity is 96.3 (inactive) with TDF [3] and 84.3 (inactive) in the experiment with HCC1569 [4].

As for `CCCCCCCCCCCCCCCCOCC(O)COP(=O)([O-])OCC[N+](C)(C)C` (stereo unspecified), the cell number in the experiment on HCC1569 [1] was found to be 101; in the experiment with TDF [2] it was 105. The H1.0 immunofluorescence intensity was 97.4 (inactive) with TDF [3] and 104 (inactive) in the experiment on HCC1569 [4].

`NCC(CC(=O)O)c1ccc(Cl)cc1` (racemic): the cell number with HCC1569 [1] amounted to 99.3; in the experiment with TDF [2], 112. Also, the H1.0 immunofluorescence intensity in the experiment with TDF [3] was 94.3 (inactive); with HCC1569 [4], 99.1 (inactive).

In the case of `CCCCC(C)C(OC(=O)CC(CC(=O)O)C(=O)O)C(CC(C)CCCCCCC(O)CC(O)C(C)N)OC(=O)CC(CC(=O)O)C(=O)O` (stereo unspecified) [Fumonisin B2], the cell number in the experiment with HCC1569 [1] was 100; in the experiment on TDF [2], 102. Moreover, the H1.0 immunofluorescence intensity was 97.3 (inactive) in the experiment with TDF [3] and 89.7 (inactive) in the experiment on HCC1569 [4].

With `NC(C(=O)O)c1cc(=O)[nH]o1` (racemic), the cell number came to 104 in the experiment with HCC1569 [1] and 103 with TDF [2]. Further, the figures for the H1.0 immunofluorescence intensity in the experiment with TDF [3] and with HCC1569 [4] were 92.2 (inactive) and 92.6 (inactive), respectively.

Turning to `CCCN1CCCC(c2cccc(O)c2)C1.Cl` (stereo not drawn) [R(+)-3PPP hydrochloride], the cell number with HCC1569 [1] was determined as 104; in the experiment with TDF [2], 106. The values for the H1.0 immunofluorescence intensity with TDF [3] and in the experiment with HCC1569 [4] were 88.2 (inactive) and 103 (inactive), respectively.

With `CN1CCC23CCCCC2C1Cc1ccc(O)cc13.O=C(O)C(O)C(O)C(=O)O` [Dextrorphan D-tartrate], the values for the cell number in the experiment on HCC1569 [1] and with TDF [2] were 103 and 105, respectively. Moreover, the H1.0 immunofluorescence intensity in the experiment with TDF [3] was 93.1 (inactive); in the experiment on HCC1569 [4] it was 89.2 (inactive).

`C1CCc2nnnn2CC1` [Pentylenetetrazole]: the cell number in the experiment with HCC1569 [1] worked out at 102; with TDF [2], 113. Also, the H1.0 immunofluorescence intensity in the experiment with TDF [3] was 99 (inactive); in the experiment with HCC1569 [4] it was 98.1 (inactive).

For the molecule `CC(N)C(O)c1ccc(O)c(O)c1` (single isomer, unassigned; (-)) [(-)-alpha-Methylnorepinephrine], the figures for the cell number in the experiment with HCC1569 [1] and in the experiment on TDF [2] were 99.4 and 98.5, respectively. Also, the H1.0 immunofluorescence intensity with TDF [3] was 85.9 (inactive); with HCC1569 [4], 93.1 (inactive).

For `CCN(CC)C(=O)NC1CC2c3cccc4[nH]cc(c34)CC2N(C)C1` (stereo not drawn) [R(+)-Terguride], the cell number in the experiment with HCC1569 [1] worked out at 101; in the experiment with TDF [2], 110. Also, the H1.0 immunofluorescence intensity was 91.9 (inactive) in the experiment with TDF [3] and 99.5 (inactive) in the experiment with HCC1569 [4].

Take `CCn1cc(C(=O)[O-])c(=O)c2ccc(C)nc21.[Na+]` [Nalidixic acid sodium]: the cell number in the experiment on HCC1569 [1] and in the experiment on TDF [2] was 107 throughout. Also, the H1.0 immunofluorescence intensity in the experiment on TDF [3] is 86 (inactive); in the experiment on HCC1569 [4], 92.4 (inactive).

Regarding `CC1OC(=O)C(C(C)C)NC(=O)C(C(C)C)OC(=O)C(C(C)C)NC(=O)C(C)OC(=O)C(C(C)C)NC(=O)C(C(C)C)OC(=O)C(C(C)C)NC(=O)C(C)OC(=O)C(C(C)C)NC(=O)C(C(C)C)OC(=O)C(C(C)C)NC1=O` (stereo unspecified) [Valinomycin], the cell number in the experiment with HCC1569 [1] stood at 65; in the experiment on TDF [2], 56.8. Moreover, the H1.0 immunofluorescence intensity is 108 (inactive) with TDF [3] and 174 (active) in the experiment on HCC1569 [4].

Turning to `Cc1o[nH]c(=O)c1CC(N)C(=O)O` (racemic), the values for the cell number in the experiment with HCC1569 [1] and with TDF [2] were 103 and 101, respectively. Besides, the H1.0 immunofluorescence intensity with TDF [3] was 96.3 (inactive); in the experiment with HCC1569 [4], 87.9 (inactive).

As to `N#CC(OC1OC(COC2OC(CO)C(O)C(O)C2O)C(O)C(O)C1O)c1ccccc1` (stereo unspecified) [Amygdalin], the cell number with HCC1569 [1] stood at 103; with TDF [2], 91.7. Besides, the values for the H1.0 immunofluorescence intensity with TDF [3] and with HCC1569 [4] were 100 (inactive) and 90.7 (inactive), respectively.

For the molecule `COc1cc2c(cc1O)CCNC2C` (stereo unspecified) [Salsoline], the cell number amounted to 100 with HCC1569 [1] and 104 in the experiment on TDF [2]. Moreover, the results for the H1.0 immunofluorescence intensity in the experiment with TDF [3] and in the experiment on HCC1569 [4] were 91 (inactive) and 95.5 (inactive), respectively.

In the case of `CC(C(O)CCC(C)(C)O)C1CCC2(O)C3=CC(=O)C4CC(O)C(O)CC4(C)C3CCC12C` (stereo unspecified) [Ecdysone], the cell number in the experiment with HCC1569 [1] was found to be 103; in the experiment with TDF [2], 112. Further, the figures for the H1.0 immunofluorescence intensity in the experiment on TDF [3] and with HCC1569 [4] were 90.8 (inactive) and 88.8 (inactive), respectively.

As for `CCN(CC)c1ncnc2c1ncn2C1OC(COP(=O)([O-])OP(=O)([O-])C(Br)(Br)P(=O)([O-])O)C(O)C1O.[Na+].[Na+].[Na+]` (stereo unspecified), the cell number was found to be 102 in the experiment on HCC1569 [1] and 101 with TDF [2]. The H1.0 immunofluorescence intensity in the experiment on TDF [3] is 92.6 (inactive); with HCC1569 [4] it was 96.5 (inactive).

As for `C=CC12CN(C)C3C4COC(CC41)C1(C(=O)Nc4ccccc41)C32.Cl` (stereo unspecified), the results for the cell number in the experiment on HCC1569 [1] and in the experiment with TDF [2] were 102 and 111, respectively. The H1.0 immunofluorescence intensity was 101 (inactive) in the experiment with TDF [3] and 94.5 (inactive) in the experiment with HCC1569 [4].

On to `Cl.NCC#Cc1ccccc1` [3-Phenylpropargylamine hydrochloride], for which the cell number in the experiment on HCC1569 [1] came out at 104; in the experiment on TDF [2] it was 110. In addition, the values for the H1.0 immunofluorescence intensity in the experiment with TDF [3] and in the experiment with HCC1569 [4] were 80.3 (inactive) and 102 (inactive), respectively.

Take `CCNC1=Nc2ccc(Cl)cc2C(C)(c2ccccc2)O1.Cl` (stereo unspecified): the cell number with HCC1569 [1] came out at 92.5; with TDF [2], 105. The H1.0 immunofluorescence intensity is 97.3 (inactive) in the experiment with TDF [3] and 141 (active) in the experiment with HCC1569 [4].

In the case of `CCC(CO)NC(=O)C1C=C2c3cccc4c3c(cn4C)CC2N(C)C1.O=C(O)C=CC(=O)O` (stereo unspecified) [Methysergide maleate], the cell number in the experiment on HCC1569 [1] was 101 ± 2.7; in the experiment with TDF [2], 97.1 ± 7. In addition, the figures for the H1.0 immunofluorescence intensity in the experiment on TDF [3] and in the experiment on HCC1569 [4] were 100 (inactive) and 97 (inactive), respectively.
